# Measured values from PubChem BioAssay (EPA / NIEHS).
# “And” between values parts separate entries of the source, which are not always exact repeats. Equal entries are not always repeated. The source made the active and inactive calls. Rule for the calls: active = hit-call score of the fitted dose curve at least 0.9, where 1 is the maximum; inactive = score below 0.9.
# Legend:
# [1] = ATG_EGR_CIS: Attagene CIS-FACTORIAL HepG2 Assay for human Early Growth Response 1 (EGR1) (AID 2282938); conditions: HepG2 Attagene CIS-FACTORIAL EGR reporter mRNA; actives raise or lower the signal
# How it was run: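 Endogenous TF activity in HepG2 liver cells was gauged through cis-promoter reporter constructs transiently transfected. After 24 h dosing, reporter mRNA was quantified by RT-PCR and capillary electrophoresis, and curves fitted in both directions versus DMSO.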
# [2] = ATG_M_19_CIS: Attagene CIS-FACTORIAL HepG2 Assay for M19 Transcription Factor (Internal Marker) (AID 2282939); conditions: HepG2 Attagene CIS-FACTORIAL M19 internal marker reporter; actives raise or lower the signal
# How it was run: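 HepG2 cells transiently transfected with cis-regulated multiple reporter transcription units were dosed for 24 h; reporter mRNA was quantified by RT-PCR, 6-FAM primer-extension labelling, HpaI digestion and capillary electrophoresis, with bidirectional fitting against DMSO baseline.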
# [3] = ATG_ERE_CIS: Attagene CIS-FACTORIAL HepG2 Assay for Estrogen Response Element (ERE) (AID 2282940); conditions: HepG2 ERE cis-reporter, Attagene RNA transcript; actives raise or lower the signal
# How it was run: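 HepG2 cells transiently transfected with cis-promoter-driven multiplexed reporter transcription units report endogenous TF activity. After 24 h compound exposure, reporter mRNA is quantified by RT-PCR with capillary electrophoresis fluorescence; bidirectional fitting versus DMSO baseline.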
# [4] = ATG_Ets_CIS: Attagene CIS-FACTORIAL HepG2 Assay for human Erythroblast Transformation Specific (ETS) (AID 2282941); conditions: HepG2 ETS cis-reporter transcription; AC50: actives raise or lower the signal unless noted; outcome: actives raise or lower the signal unless noted
# How it was run: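 Endogenous transcription factor activity read as reporter mRNA via RT-PCR and capillary electrophoresis, with gain or loss fitted bidirectionally against DMSO. Human HepG2 liver cells, transiently transfected CIS reporter constructs, 24 h exposure.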
# [5] = target: Hepatocyte nuclear factor 3-beta (Homo sapiens) (UniProt Q9Y261); assay: ATG_FoxA2_CIS: Attagene CIS-FACTORIAL HepG2 Assay for human Forkhead box A2 (FOXA2) (AID 2282942); conditions: HepG2 cis-reporter transcription factor activity, 24 h; actives raise or lower the signal
# Sequence of Hepatocyte nuclear factor 3-beta (Homo sapiens) (Q9Y261 whole entry, looked up): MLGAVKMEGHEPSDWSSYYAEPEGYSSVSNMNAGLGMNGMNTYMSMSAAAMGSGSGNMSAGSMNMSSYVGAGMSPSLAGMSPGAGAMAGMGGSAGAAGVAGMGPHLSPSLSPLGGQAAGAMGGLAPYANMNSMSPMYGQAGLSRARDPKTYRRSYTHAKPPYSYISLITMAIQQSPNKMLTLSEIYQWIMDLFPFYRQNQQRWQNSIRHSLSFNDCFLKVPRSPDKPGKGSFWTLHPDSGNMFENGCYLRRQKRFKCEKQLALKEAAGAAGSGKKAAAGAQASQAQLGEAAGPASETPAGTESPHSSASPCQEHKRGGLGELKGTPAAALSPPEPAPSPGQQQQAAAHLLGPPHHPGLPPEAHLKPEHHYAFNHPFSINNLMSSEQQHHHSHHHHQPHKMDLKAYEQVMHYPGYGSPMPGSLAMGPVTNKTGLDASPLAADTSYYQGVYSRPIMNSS
# How it was run: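 Endogenous transcription factor activity was read in HepG2 cells carrying transiently transfected cis-promoter reporter units. After 24 h dosing, reporter mRNA was quantified by RT-PCR and capillary electrophoresis, and values fitted bidirectionally versus DMSO.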
# [6] = ATG_GATA_CIS: Attagene CIS-FACTORIAL HepG2 Assay for human GATA Binding Protein (AID 2282944); conditions: HepG2 GATA cis-element reporter, Attagene multiplex mRNA; actives raise or lower the signal
# How it was run: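 HepG2 cells transiently transfected with multiplexed cis-element reporter units reflecting endogenous transcription factor activity; reporter mRNA measured after 24 h dosing by RT-PCR, 6-FAM labeling, HpaI digestion and capillary electrophoresis. Bidirectional fitting versus DMSO baseline.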
# [7] = ATG_GLI_CIS: Attagene CIS-FACTORIAL HepG2 Assay for human Zinc Finger Protein GLI1 (AID 2282945); conditions: HepG2, Attagene cis-factorial reporter mRNA, GLI element; actives raise or lower the signal
# How it was run: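 Bidirectional curve fits relative to DMSO, using reporter mRNA levels from RT-PCR plus capillary electrophoresis. Cells were HepG2 transiently carrying cis-regulated reporter constructs, harvested 24 h after dosing.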
# [8] = target: Bile acid receptor (Homo sapiens) (UniProt Q96RI1); assay: ATG_IR1_CIS: Attagene CIS-FACTORIAL HepG2 Assay for human Nuclear Receptor Subfamily 1 Group H Member 4 (NR1H4), IR1 submotif (AID 2282946); conditions: IR1 reporter transcription, actives raise or lower the signal
# Sequence of Bile acid receptor (Homo sapiens) (Q96RI1 whole entry, looked up): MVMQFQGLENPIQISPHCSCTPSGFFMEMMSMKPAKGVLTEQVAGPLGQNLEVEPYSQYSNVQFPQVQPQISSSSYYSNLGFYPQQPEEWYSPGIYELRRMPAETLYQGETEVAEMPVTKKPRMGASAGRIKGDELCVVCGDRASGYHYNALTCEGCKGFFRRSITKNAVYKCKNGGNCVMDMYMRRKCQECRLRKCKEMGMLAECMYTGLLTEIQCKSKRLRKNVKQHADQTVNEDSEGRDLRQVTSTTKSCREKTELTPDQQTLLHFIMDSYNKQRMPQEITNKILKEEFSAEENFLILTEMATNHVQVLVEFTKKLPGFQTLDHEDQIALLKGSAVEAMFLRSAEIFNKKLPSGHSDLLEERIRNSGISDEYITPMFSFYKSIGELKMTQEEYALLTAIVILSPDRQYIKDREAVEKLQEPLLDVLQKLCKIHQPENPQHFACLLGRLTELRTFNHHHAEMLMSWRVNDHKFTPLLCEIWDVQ
# How it was run: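 HepG2 cells transiently transfected with multiplexed cis-element reporter units read endogenous transcription factor activity. After 24 h compound exposure, reporter mRNA was quantified by RT-PCR, fluorescent labelling, HpaI digestion and capillary electrophoresis; bidirectional fitting versus DMSO baseline.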
# [9] = ATG_GRE_CIS: Attagene CIS-FACTORIAL HepG2 Assay for human Glucocorticoid Response Elements (GRE) (AID 2282947); conditions: HepG2 GRE cis-reporter, Attagene multiplex mRNA; AC50: actives raise or lower the signal unless noted; outcome: actives raise or lower the signal unless noted
# How it was run: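 Multiplexed cis-reporter mRNA induction, HepG2, 24 h post-dose. RT-PCR, FAM-labelled, HpaI-digested amplicons by CE. Bidirectional fit vs DMSO.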
# [10] = ATG_M_32_CIS: Attagene CIS-FACTORIAL HepG2 Assay for M32 Transcription Factor (Internal Marker) (AID 2282949); conditions: HepG2 Attagene cis-factorial M32 reporter, mRNA; actives raise or lower the signal;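 note: background control marker of the multiplexed CIS panel rather than a real target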
# How it was run: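 Transient MRTU transfection of HepG2; 24 h compound treatment; TriZol RNA, oligo(dT) RT, reporter PCR, 6-FAM primer extension, HpaI cut, CE. Gain/loss of signal vs DMSO.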
# [11] = ATG_M_06_CIS: Attagene CIS-FACTORIAL HepG2 Assay for M06 Transcription Factor (Internal Marker) (AID 2282950); conditions: HepG2 Attagene CIS-FACTORIAL M06 internal marker reporter; actives raise or lower the signal
# How it was run: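 HepG2 cells transiently transfected with cis-regulated multiple reporter transcription units were exposed to chemical for 24 h; reporter mRNA was quantified by RT-PCR, 6-FAM primer labelling, HpaI digestion and capillary electrophoresis, fitted bidirectionally against DMSO.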
# [12] = target: Hypoxia-inducible factor 1-alpha (Homo sapiens) (UniProt Q16665); assay: ATG_HIF1a_CIS: Attagene CIS-FACTORIAL HepG2 Assay for human Hypoxia Inducible Factor 1 (HIF1A) (AID 2282951); conditions: HepG2 Attagene cis-factorial HIF1a reporter transcription; actives raise or lower the signal
# Sequence of Hypoxia-inducible factor 1-alpha (Homo sapiens) (Q16665 whole entry, looked up): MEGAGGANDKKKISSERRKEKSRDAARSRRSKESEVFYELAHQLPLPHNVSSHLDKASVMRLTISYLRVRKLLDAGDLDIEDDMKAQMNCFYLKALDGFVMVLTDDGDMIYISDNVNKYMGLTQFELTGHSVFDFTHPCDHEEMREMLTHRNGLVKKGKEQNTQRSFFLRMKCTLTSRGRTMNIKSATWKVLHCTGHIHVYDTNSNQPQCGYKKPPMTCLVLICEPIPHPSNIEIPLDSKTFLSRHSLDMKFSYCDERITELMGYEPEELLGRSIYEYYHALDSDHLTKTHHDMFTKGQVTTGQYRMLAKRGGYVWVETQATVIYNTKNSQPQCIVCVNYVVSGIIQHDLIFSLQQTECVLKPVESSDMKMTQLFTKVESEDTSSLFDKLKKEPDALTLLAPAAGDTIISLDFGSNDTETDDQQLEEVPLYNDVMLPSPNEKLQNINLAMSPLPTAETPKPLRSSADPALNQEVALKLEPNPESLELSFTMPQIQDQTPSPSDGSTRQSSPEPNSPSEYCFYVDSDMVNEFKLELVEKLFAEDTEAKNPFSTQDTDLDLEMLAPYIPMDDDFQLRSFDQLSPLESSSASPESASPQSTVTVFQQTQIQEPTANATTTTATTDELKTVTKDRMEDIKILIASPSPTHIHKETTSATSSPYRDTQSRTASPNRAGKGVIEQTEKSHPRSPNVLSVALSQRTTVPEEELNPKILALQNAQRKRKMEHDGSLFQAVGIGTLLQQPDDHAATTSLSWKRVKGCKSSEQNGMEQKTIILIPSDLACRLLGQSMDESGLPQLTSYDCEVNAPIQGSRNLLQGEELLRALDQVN
# How it was run: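 Measures endogenous transcription-factor activity through cis-regulated reporter mRNA in HepG2. Cells dosed 24 h; transcripts quantified by RT-PCR with 6-FAM-labelled products separated by capillary electrophoresis; DMSO serves as negative control.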
# [13] = target: Hepatocyte nuclear factor 6 (Homo sapiens) (UniProt Q9UBC0); assay: ATG_HNF6_CIS: Attagene CIS-FACTORIAL HepG2 Assay for human Hepatocyte Nuclear Factor 6 (HNF6) (AID 2282952); conditions: HepG2 Attagene cis-factorial HNF6 reporter transcription; actives raise or lower the signal
# Sequence of Hepatocyte nuclear factor 6 (Homo sapiens) (Q9UBC0 whole entry, looked up, the tested form may be a part): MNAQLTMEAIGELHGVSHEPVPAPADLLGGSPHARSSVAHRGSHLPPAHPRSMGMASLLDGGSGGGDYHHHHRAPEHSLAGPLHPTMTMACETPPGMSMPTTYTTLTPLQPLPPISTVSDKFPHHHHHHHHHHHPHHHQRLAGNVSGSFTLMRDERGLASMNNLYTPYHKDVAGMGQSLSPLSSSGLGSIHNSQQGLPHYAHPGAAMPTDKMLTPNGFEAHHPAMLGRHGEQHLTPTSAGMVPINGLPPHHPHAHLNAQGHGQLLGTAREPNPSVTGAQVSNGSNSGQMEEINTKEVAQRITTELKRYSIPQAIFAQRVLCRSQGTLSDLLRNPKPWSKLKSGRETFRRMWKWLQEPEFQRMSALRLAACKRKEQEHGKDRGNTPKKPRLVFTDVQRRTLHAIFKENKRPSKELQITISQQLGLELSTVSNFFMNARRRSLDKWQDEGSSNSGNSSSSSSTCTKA
# How it was run: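 Twenty-four-hour chemical treatment of reporter-transfected HepG2 cells precedes RNA isolation, DNase-treated reverse transcription and PCR of reporter sequences. Labelled fragments are sized by capillary electrophoresis and fitted bidirectionally versus DMSO.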
# [14] = ATG_MRE_CIS: Attagene CIS-FACTORIAL HepG2 Assay for human Metal Responsive Element (MRE) (AID 2282954); conditions: HepG2 MRE cis-reporter transcription, Attagene multiplex; actives raise or lower the signal
# How it was run: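 Multiplexed cis-reporter assay in human HepG2 liver cells, 24 h incubation with test chemical. Reporter transcripts measured by RT-PCR and capillary electrophoresis; values from bidirectional curve fitting versus DMSO.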
# [15] = ATG_PBREM_CIS: Attagene CIS-FACTORIAL HepG2 Assay for human Phenobarbital-responsive Enhancer Module (PBREM) (AID 2282955); conditions: HepG2 PBREM cis-reporter, Attagene multiplexed transcription; actives raise or lower the signal
# How it was run: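 Fluorescence of labelled reporter cDNA fragments, resolved by capillary electrophoresis, gives mRNA induction in transfected HepG2 cells treated for 24 h; DMSO serves as negative control and baseline.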
# [16] = target: Paired box protein Pax-6 (Homo sapiens) (UniProt P26367); assay: ATG_Pax6_CIS: Attagene CIS-FACTORIAL HepG2 Assay for human Paired Box 6 (PAX6) (AID 2282956); conditions: HepG2 CIS-FACTORIAL PAX6 reporter transcription, RNA readout; actives raise or lower the signal
# Sequence of Paired box protein Pax-6 (Homo sapiens) (P26367 whole entry, looked up): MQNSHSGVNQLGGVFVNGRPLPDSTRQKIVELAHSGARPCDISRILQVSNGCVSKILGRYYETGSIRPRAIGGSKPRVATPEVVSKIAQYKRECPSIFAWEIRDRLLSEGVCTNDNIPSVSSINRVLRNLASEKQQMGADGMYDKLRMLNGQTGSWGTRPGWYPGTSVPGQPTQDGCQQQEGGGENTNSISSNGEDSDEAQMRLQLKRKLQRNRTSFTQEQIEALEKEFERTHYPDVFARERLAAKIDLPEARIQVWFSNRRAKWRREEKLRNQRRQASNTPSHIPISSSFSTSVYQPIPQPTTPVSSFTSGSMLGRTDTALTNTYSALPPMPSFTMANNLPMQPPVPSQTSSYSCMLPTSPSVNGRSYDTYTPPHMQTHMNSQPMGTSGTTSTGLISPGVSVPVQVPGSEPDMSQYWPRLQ
# How it was run: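 Read-out is reporter transcript level, measured by RT-PCR with fluorescent primer extension and capillary electrophoresis after 24 h dosing of transfected HepG2 cells. Activity in either direction fitted relative to DMSO control.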
# [17] = ATG_PXRE_CIS: Attagene CIS-FACTORIAL HepG2 Assay for human Pregnane X Receptor Element (PXRE) (AID 2282957); conditions: HepG2 Attagene CIS-FACTORIAL PXRE reporter, mRNA; actives raise or lower the signal
# How it was run: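 Bidirectional activity, baselined to DMSO, derived from reporter mRNA fluorescence (RT-PCR plus capillary electrophoresis) in HepG2 cells bearing cis-promoter reporter units, 24 h exposure.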
# [18] = ATG_ISRE_CIS: Attagene CIS-FACTORIAL HepG2 Assay for human Interferon Regulatory Factor 1 (IRF1) binding to an Interferon-Stimulated Response Element (ISRE) (AID 2282948); conditions: HepG2 ISRE cis-reporter (Attagene), mRNA transcription readout; actives raise or lower the signal
# How it was run: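 Endogenous transcription factor activity read as reporter transcript abundance via RT-PCR and capillary electrophoresis. HepG2 cells transiently transfected, 24 h chemical exposure. Gain or loss fitted against DMSO baseline.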
# [19] = target: Heat shock factor protein 1 (Homo sapiens) (UniProt Q00613); assay: ATG_HSE_CIS: Attagene CIS-FACTORIAL HepG2 Assay for human Heat Shock Transcription Factor 1 (HSE) (AID 2282953); conditions: HepG2 HSE cis-reporter, Attagene RNA transcription; actives raise or lower the signal
# Sequence of Heat shock factor protein 1 (Homo sapiens) (Q00613 whole entry, looked up): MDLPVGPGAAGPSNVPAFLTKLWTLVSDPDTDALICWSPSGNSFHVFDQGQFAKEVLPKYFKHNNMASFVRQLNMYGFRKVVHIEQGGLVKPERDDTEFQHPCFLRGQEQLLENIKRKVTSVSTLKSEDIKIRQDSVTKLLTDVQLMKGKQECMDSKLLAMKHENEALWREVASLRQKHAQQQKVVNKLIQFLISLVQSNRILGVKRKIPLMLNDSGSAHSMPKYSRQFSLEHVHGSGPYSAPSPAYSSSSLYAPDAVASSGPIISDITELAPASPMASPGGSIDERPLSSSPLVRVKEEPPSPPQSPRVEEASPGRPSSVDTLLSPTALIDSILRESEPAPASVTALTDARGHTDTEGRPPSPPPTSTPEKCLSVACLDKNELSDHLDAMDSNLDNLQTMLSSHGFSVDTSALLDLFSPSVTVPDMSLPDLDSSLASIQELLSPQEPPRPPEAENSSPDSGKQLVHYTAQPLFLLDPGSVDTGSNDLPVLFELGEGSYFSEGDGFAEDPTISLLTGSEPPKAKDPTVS
# How it was run: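 HepG2 cells transiently transfected with multiple reporter transcription units under cis-regulatory promoter control, measuring endogenous transcription factor activity. After 24 h chemical exposure, reporter mRNA quantified by RT-PCR, fluorescent labelling, HpaI digestion and capillary electrophoresis; bidirectional fit versus DMSO.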
# [20] = ATG_FoxO_CIS: Attagene CIS-FACTORIAL HepG2 Assay for human Forkhead box O (FoxO) (AID 2282943); conditions: HepG2 Attagene cis-reporter, FoxO element, mRNA; actives raise or lower the signal
# How it was run: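 Human hepatoma HepG2 cells carry transiently introduced reporter transcription units controlled by cis promoter elements. Chemical treatment lasted 24 h, and mRNA signal was compared with DMSO.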
smiles,measurement,setting,value
O=CC(F)(F)C(F)(F)C(F)(F)C(F)F,outcome,[1],inactive
same,outcome,[2],inactive
same,outcome,[3],inactive
same,outcome,[4],inactive
same,outcome,[5],inactive
same,outcome,[6],inactive
same,outcome,[7],inactive
same,outcome,[8],inactive
same,outcome,[9],inactive
same,outcome,[10],inactive
same,outcome,[11],inactive
same,outcome,[12],inactive
same,outcome,[13],inactive
same,outcome,[14],inactive
same,outcome,[15],inactive
same,outcome,[16],inactive
same,outcome,[17],inactive
CCCCCCC(C)(C)C(=O)O,AC50,[1],130 µM (active)
same,outcome,[2],inactive
same,AC50,[3],27.6 µM (active)
same,outcome,[4],inactive
same,outcome,[5],inactive
same,outcome,[6],inactive
same,outcome,[7],inactive
same,outcome,[8],inactive
same,outcome,[9],inactive
same,outcome,[18],inactive
same,outcome,[10],inactive
same,outcome,[11],inactive
same,AC50,[12],188 µM (active)
same,outcome,[13],inactive
same,outcome,[14],inactive
same,outcome,[15],inactive
same,AC50,[16],164 µM (active)
same,AC50,[17],27.4 µM (active)
Cc1ccc(N=Nc2c(O)ccc3ccccc23)c(C)c1,outcome,[1],inactive
same,outcome,[2],inactive
same,AC50,[3],5.07 µM (active)
same,outcome,[4],inactive
same,outcome,[5],inactive
same,outcome,[6],inactive
same,outcome,[7],inactive
same,outcome,[8],inactive
same,outcome,[9],inactive
same,outcome,[18],inactive
same,outcome,[10],inactive
same,outcome,[11],inactive
same,AC50,[12],13.2 µM (active)
same,AC50,[19],3.78 µM (active)
same,outcome,[14],inactive
same,outcome,[15],inactive
same,outcome,[16],inactive
same,AC50,[17],2.81 µM (active)
Oc1c(Cl)ccc(Cl)c1Cl,outcome,[1],inactive
same,outcome,[2],inactive
same,outcome,[3],inactive
same,outcome,[4],inactive
same,outcome,[5],inactive
same,outcome,[6],inactive
same,outcome,[7],inactive
same,outcome,[9],inactive
same,outcome,[10],inactive
same,outcome,[11],inactive
same,outcome,[12],inactive
same,outcome,[13],inactive
same,outcome,[19],inactive
same,outcome,[14],inactive
same,outcome,[16],inactive
same,AC50,[17],49.8 µM (active)
CC1CCC(C(=O)O)CC1 (stereo unspecified),outcome,[1],inactive
same,outcome,[2],inactive
same,AC50,[3],30.5 µM (active)
same,outcome,[4],inactive
same,outcome,[5],inactive
same,outcome,[6],inactive
same,outcome,[7],inactive
same,outcome,[8],inactive
same,outcome,[9],inactive
same,outcome,[18],inactive
same,outcome,[10],inactive
same,outcome,[11],inactive
same,outcome,[12],inactive
same,outcome,[13],inactive
same,outcome,[19],inactive
same,outcome,[14],inactive
same,outcome,[15],inactive
same,outcome,[16],inactive
same,outcome,[17],inactive
CC1CCC(CO)CC1 (stereo unspecified),outcome,[1],inactive
same,outcome,[2],inactive
same,AC50,[3],20 µM (active) and 27.1 µM (active)
same,outcome,[4],inactive
same,outcome,[5],inactive
same,outcome,[20],inactive
same,outcome,[6],inactive
same,outcome,[9],inactive
same,outcome,[18],inactive
same,outcome,[10],inactive
same,outcome,[11],inactive
same,outcome,[12],inactive
same,outcome,[19],inactive
same,outcome,[14],inactive
same,outcome,[16],inactive
same,outcome,[17],inactive
COc1cc(OC)nc(NC(=O)NS(=O)(=O)Nc2ccccc2C(=O)N(C)C)n1,outcome,[1],inactive
same,outcome,[2],inactive
same,outcome,[3],inactive
same,outcome,[4],inactive
same,outcome,[5],inactive
same,outcome,[6],inactive
same,outcome,[7],inactive
same,outcome,[8],inactive
same,outcome,[9],inactive
same,outcome,[18],inactive
same,outcome,[10],inactive
same,outcome,[11],inactive
same,outcome,[12],inactive
same,outcome,[13],inactive
same,outcome,[14],inactive
same,outcome,[16],inactive
same,outcome,[17],inactive
